FBA Mtb inh – Mtb FBA enzyme inhibitors, primary screen, biochemical, fluorescence, strain H37Rv; purified M. tuberculosis FBA, fluorescence read-out; inhibition, % at 1 µM; hit rate 2.3% among 360,000; AID 588726, 2011;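 note: 0% = vehicle and 100% = reference inhibitor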
GDH-TPI counter-1 – GDH-TPI coupling enzyme inhibitors, primary screen, artefact control for M. tuberculosis FBA inhibitor project, biochemical, absorbance, full deck | GDH-TPI coupled enzyme counterscreen, NADH absorbance | inhibition, % at 4.8 µM | hit rate 1.2% among 360,000; in the data active = inhibition above about 30%;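 note: 0% = DMSO wells and 100% = wells lacking the enzyme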
Mtb betalactam – beta-lactam sensitization of Mtb H37Rv, H37Rv; M. tuberculosis H37Rv growth with meropenem, percent inhibition; inhibition, % at 25 µM; hit rate 0.27% among 330,000; AID 434955, 2010; call rule not given here;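 note: growth measured after seven days incubation then overnight dye step; 0% = bacteria only wells and 100% = bacteria with antibiotic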
RecA intein inh – Mtb RecA intein splicing inhibitors, primary screen, biochemical, fluorescence, HTS; Protein RecA (Mycobacterium tuberculosis (strain ATCC 25618 / H37Rv)), P9WHJ3; inhibition, % (no concentration beside the values); cell-free RecA intein splicing; AID 2221, 2009; hit rate 0.75% among 290,000; in the data active = inhibition above about 30%;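 note: 0% = vehicle wells and 100% = reference inhibitor control wells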
Target sequence (P9WHJ3 whole entry, looked up): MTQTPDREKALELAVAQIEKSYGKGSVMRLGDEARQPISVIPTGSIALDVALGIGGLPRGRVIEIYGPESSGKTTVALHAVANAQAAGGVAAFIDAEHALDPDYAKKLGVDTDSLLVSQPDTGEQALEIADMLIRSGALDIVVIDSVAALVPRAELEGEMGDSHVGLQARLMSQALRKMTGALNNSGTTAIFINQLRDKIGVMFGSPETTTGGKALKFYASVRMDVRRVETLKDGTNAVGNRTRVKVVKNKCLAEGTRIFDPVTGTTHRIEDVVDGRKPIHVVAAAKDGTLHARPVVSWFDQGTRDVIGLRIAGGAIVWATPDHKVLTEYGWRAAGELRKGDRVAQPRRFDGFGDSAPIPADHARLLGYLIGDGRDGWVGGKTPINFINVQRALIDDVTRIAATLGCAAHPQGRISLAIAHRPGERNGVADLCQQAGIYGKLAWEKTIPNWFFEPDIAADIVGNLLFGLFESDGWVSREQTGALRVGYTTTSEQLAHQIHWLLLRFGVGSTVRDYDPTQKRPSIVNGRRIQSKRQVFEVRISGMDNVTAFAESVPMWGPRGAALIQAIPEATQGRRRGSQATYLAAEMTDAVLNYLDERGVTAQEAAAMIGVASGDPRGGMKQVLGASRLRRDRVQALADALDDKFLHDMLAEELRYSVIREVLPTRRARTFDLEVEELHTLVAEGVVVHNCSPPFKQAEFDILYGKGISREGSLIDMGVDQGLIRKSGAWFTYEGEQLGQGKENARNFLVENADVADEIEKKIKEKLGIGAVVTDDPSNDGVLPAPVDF
Mtb UGM inh – M. tuberculosis UGM enzyme inhibitors, primary screen, biochemical, fluorescence polarization, single point | hit rate 0.06% among 320,000 | purified UGM, fluorescence polarization probe displacement | UDP-galactopyranose mutase (Mycobacterium tuberculosis (strain ATCC 25618 / H37Rv)), … | AID 504406, 2011 | inhibition, % at 10 µM; in the data active = inhibition above about 10%, passing the limit was not always enough
Rv3671c protease – Rv3671c serine protease inhibitors, primary screen, biochemical, fluorescence polarization, M. tuberculosis H37Rv | inhibition, % at 5.96 µM | hit rate 0.048% among 320,000; in the data active = inhibition above about 38%;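 note: extracellular domain of Rv3671c used as enzyme; 0% = enzyme with DMSO and 100% = no enzyme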
Mtb FBA inh conf – M. tuberculosis aldolase blockers, biochemical, fluorescence, strain H37Rv, confirmation | hit rate 78% among 5,600 | shares compounds with FBA Mtb inh | inhibition, % at 1 µM | purified M. tuberculosis FBA, fluorescence read-out;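 note: 0% = vehicle wells and 100% = reference inhibitor wells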
GDH-TPI counter-2 – GDH-TPI coupling enzyme inhibitors, artefact control for M. tuberculosis FBA inhibitor project, biochemical, fluorescence, high throughput; inhibition, % at 1 µM; GDH-TPI coupled enzyme counterscreen; shares compounds with FBA Mtb inh; hit rate 81% among 5,600; in the data active = inhibition above about 10%
* = called active by the depositor; i = inactive; ? = inconclusive; / = no result given; + = active, no number. In the library only some 4% were active in any assay of this set; here they are far more common. Cut-off read from the data, not from the text of the source, unless noted: active = inhibition above about 27%; inactive = the rest.

SMILES	FBA Mtb inh	GDH-TPI counter-1	Mtb betalactam	RecA intein inh	Mtb UGM inh	Rv3671c protease	Mtb FBA inh conf	GDH-TPI counter-2
COc1ccc2oc(-c3ccccc3)c(C(=O)N(C)C)c2c1	34*	10	4	3	1	0	120*	113*
COc1ccc(OC)c(CC(=O)Nc2ccc3c(c2)c(=O)n(C)n3Cc2cccc(C(F)(F)F)c2)c1	111*	-5	/	/	/	/	36*	28*
COc1ccc(CCNc2cc(C)nc3c(-c4ccc(Cl)cc4)cnn23)cc1OC	34*	5	87	10	-2	4	42*	34*
COc1ccc(CC(=O)N/N=C(\C)CC(=O)Nc2ccc(N(C)C)cc2)cc1	0	2	0	0	1	3	/	/
COC(=O)CSc1nc(-c2cccs2)ccc1C#N	71*	-4	32	2	-4	3	+	+
O=c1ccc2cc3ccoc3cc2o1	3	3	-8	/	2	-1	/	/
c1ccc(C[n+]2cccc3c4ccccc4ccc32)cc1	40*	6	-8	-2	-1	6	+	+
COc1ccccc1N1CCN(C(=O)c2coc(=O)c(Br)c2)CC1	84*	15	-3	-1	4	-6	+	+
Cc1cc(C(=O)O)cc(S(=O)(=O)Nc2ccccc2C(=O)NC(C)c2ccccc2)c1C (centres undefined)	1	20	-18	0	8	-3	/	/
Cc1cc(C)c(CN2CCN(C(=O)CC[C@H]3O[C@@H](n4ccc(=O)[nH]c4=O)[C@H](O)[C@@H]3O)CC2)c(C)c1	2	/	/	/	/	/	/	/
Cc1ccccc1NC(=O)Cc1nnc(N)s1	1	-5	-8	0	5	-6	/	/
C/C(=N\Nc1nc2ccccc2s1)c1ccc(Br)s1	1	1	100	-2	0	-4	/	/
CC(C)c1c(O)ccc2c1CC[C@H]1C(C)(C)CCC[C@]21C	-3	3	/	/	/	/	/	/
COc1ccc(OC)c(CN2CCN(C(=O)c3cccc(S(=O)(=O)N(C)c4ccccc4)c3)CC2)c1	-3	4	/	/	/	/	/	/
Cc1nc2nc(COc3ccccc3)nn2c(C)c1Cl	39*	5	-5	/	1	2	+	189*
CC1CCN(CC(=O)Nc2ccc(C(=O)N3CCCCC3)cc2)CC1	2	-4	0	0	0	-2	/	/
CC(C)C/C(O)=C/c1nc2cc(Cl)ccc2oc1=O	-3	7	93	2	-1	-5	/	/
CCC1(OC(=O)CN(C)C)C(=O)OCc2c1cc1n(c2=O)Cc2cc3c(N)cccc3nc2-1 (centres undefined)	53*	24	/	/	/	/	-2	-2
COc1ccc(N(CC(=O)NCc2cccs2)S(=O)(=O)c2ccc(C(C)=O)cc2)cc1	4	10	/	/	/	/	/	/
CCOC(=O)N1CCN(C(=O)c2cn(CCOC)c(=O)c3c2c2ccccc2n3C)CC1	43*	18	/	-2	-2	-3	+	+
O=C(O)c1cccc2c1C(=O)c1ccccc1C2=O	3	7	3	-3	0	-8	/	/
CC(=O)NC(c1ccco1)c1cc(Cl)c2ccccc2c1O (centres undefined)	37*	12	5	/	3	-1	+	+
COc1ccc(-c2cc3c(=O)n(CC(=O)NCCN4CCCC4)nc(C)n3n2)cc1	32*	-8	0	-2	-1	0	63*	54*
COCCOCCn1c(/C=C/c2ccccc2)nc2ccccc21	28*	15	-1	1	2	-8	-4	-4
CCN(CC)CCCNC(=O)c1ccc2c(SCC(=O)O)c3c(nc2c1)CCC3	/	/	-2	3	1	1	/	/
SMILES	FBA Mtb inh	GDH-TPI counter-1	Mtb betalactam	RecA intein inh	Mtb UGM inh	Rv3671c protease	Mtb FBA inh conf	GDH-TPI counter-2
CCOc1cc(S(=O)(=O)NCc2ccco2)c(OCC)cc1-n1cnnn1	30*	8	-3	-3	-1	-10	63*	45*
COc1ccc(NC(=O)CSc2nnc(C)s2)cc1S(=O)(=O)N1CCOCC1	0	-8	4	/	/	7	/	/
CC(C)n1nc(C(=O)Nc2cccc(S(=O)(=O)N3CCCCC3)c2)c2ccccc2c1=O	0	1	-3	/	0	-31	/	/
CC1CCN(c2nc3c(cc2C#N)COC(C)(C)C3)CC1	40*	3	-11	-3	0	-1	91*	63*
CCC(O)CNc1nc(SC)nc2sc3c(c12)CCN(C)C3 (centres undefined)	84*	17	-12	-15	0	-5	0	-6
CC(/C=N/NC(=O)c1cccnc1)=C\c1ccccc1	0	18	0	-5	1	7	/	/
CCOC(=O)N1CCN(C(=O)c2ccc3nc4ccsc4c(=O)n3c2)CC1	29*	25	-9	-2	-2	0	4	7
CCCCNc1c(-c2ccc(Sc3ccc(OC)cc3)cc2)nc2cc(C)ccn12	53*	18	80	/	-2	2	54*	60*
C=CCNC(=O)/C(C#N)=C/c1c(N2CCCCCC2)nc2ccccn2c1=O	37*	9	?	2	1	4	5	-2
CC1OC(Nc2ccc(N=Nc3ccccc3)cc2)C(O)C(O)C1O (centres undefined)	-16	16	85	5	2	-10	/	/
Cc1ccc(C(=O)N/N=C/c2cn(Cc3ccccc3)c3ccccc23)cn1	-2	24	0	0	1	1	/	/
CC(=O)Nc1ccc(NC(=O)C2(C)Cc3c(-c4ccc5c(c4)OCO5)ccnc3O2)cc1 (centres undefined)	52*	0	/	/	/	/	6	-6
CCCN1CCN(S(=O)(=O)c2c(C)[nH]c(C)c2C(=O)N2CCCCC2)CC1	-3	-3	-7	1	-2	4	/	/
Cc1cccn2c(=O)c3cc(C(=O)NCCN4CCOCC4)c(=N)n(CCc4ccccc4)c3nc12	102*	13	62	i	3	2	58*	55*
CCCCCCSc1ccc(-c2nc3ccc(C)cn3c2NCc2ccccc2)cc1OC	38*	17	-16	-1	3	9	146*	110*
COCCCn1c(C(=O)NCCN2CCOCC2)cc2c(=O)n3cccc(C)c3nc21	78*	7	8	-58	2	4	+	161*
CC(=O)Nc1ccc2c(c1)nc1n2CCN(C(C)c2ccccc2)C1 (centres undefined)	69*	1	-2	3	2	-5	83*	72*
O=C(CNCc1ccccc1)Nc1ccc(Cl)cc1	0	-1	-9	0	2	-6	/	/

Screens deposited in PubChem BioAssay by several laboratories.
